This is an account of results in PubChem BioAssay (Tox21).

Where “and” joins values, the source holds several entries; their conditions need not be identical. Equal entries are not always repeated. Calls of active or inactive are those of the source. Calls come from the whole dose curve; as a rule, active = well fitted activation curve with a large enough effect in the repeat runs; inconclusive = weak or mixed curves; inactive = flat fitted curve, though single readings scatter.
% is set by controls: 0 for no effect and ±100 for the full control effect; potency is the fitted concentration of half-maximal effect.

Sequence of Androgen receptor (Homo sapiens) (P10275 whole entry, looked up): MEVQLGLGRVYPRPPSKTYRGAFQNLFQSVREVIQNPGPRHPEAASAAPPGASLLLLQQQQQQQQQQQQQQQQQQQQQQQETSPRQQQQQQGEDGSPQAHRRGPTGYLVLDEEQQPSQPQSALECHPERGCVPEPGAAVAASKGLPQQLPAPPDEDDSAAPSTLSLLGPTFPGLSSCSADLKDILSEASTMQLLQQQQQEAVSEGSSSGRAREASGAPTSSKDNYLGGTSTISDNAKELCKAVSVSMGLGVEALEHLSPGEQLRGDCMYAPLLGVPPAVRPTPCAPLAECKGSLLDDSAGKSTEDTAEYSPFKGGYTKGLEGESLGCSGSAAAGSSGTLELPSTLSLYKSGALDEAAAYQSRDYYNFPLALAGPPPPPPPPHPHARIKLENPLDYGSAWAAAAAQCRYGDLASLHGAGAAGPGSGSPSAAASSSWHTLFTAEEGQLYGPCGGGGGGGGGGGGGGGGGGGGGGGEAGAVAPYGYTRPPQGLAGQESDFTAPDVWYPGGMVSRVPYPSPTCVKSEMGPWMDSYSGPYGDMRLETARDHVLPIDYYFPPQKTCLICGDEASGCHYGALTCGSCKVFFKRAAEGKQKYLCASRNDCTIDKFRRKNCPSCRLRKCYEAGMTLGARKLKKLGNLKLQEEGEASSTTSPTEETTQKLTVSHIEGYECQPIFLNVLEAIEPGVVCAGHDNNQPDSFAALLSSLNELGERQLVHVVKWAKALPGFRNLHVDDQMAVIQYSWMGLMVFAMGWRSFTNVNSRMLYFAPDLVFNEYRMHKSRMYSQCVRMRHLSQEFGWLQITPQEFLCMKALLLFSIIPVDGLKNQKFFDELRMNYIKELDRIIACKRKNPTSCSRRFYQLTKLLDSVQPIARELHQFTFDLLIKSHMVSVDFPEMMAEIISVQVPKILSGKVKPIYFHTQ

In this test the target is Androgen receptor (Homo sapiens) (UniProt P10275). Briefly: qHTS assay to identify small molecule agonists of the androgen receptor (AR) signaling pathway using the MDA cell line (AID 743040; note: nearly all actives have a fitted effect of over 20% in size). To be noted: MDA-kb2 AR-luc cells, MMTV luciferase, 16 h; series mostly up to 70.3 µM; activity change: at the top concentration. An excerpt:
National Center for Advancing Translational Sciences [NCATS]
NIH Chemical Genomics Center [NCGC]
U.S. Environmental Protection Agency [EPA]
National Institutes of Environmental Health Sciences [NIEHS]
National Toxicology Program [NTP]
U.S. Food and Drug Administration [FDA]
Androgen receptor (AR), a nuclear hormone receptor, plays a critical role in AR-dependent prostate cancer and other androgen related diseases. Endocrine disrupting chemicals (EDCs) and their interactions with steroid hormone receptors like AR may cause disruption of normal endocrine function as well as interfere with metabolic homeostasis, reproduction, developmental and behavioral functions. To identify the compounds that activate AR signaling, MDA-kb2 AR-luc cell line (from ATCC, deposited by Wilson et al.) was used to screen the Tox21 10K compound library. MDA-kb2 AR-luc cell line is human breast carcinoma cell line that was stably transfected with a luciferase reporter gene under control of the MMTV promoter containing response elements for both androgen receptor (AR) and glucocorticoid receptor (GR).
Tox21 Assay Protocol Summary:
MDA-kb2 AR-luc cells were dispensed at 3,000 cells/5 uL/well of culture medium into white wall/solid-bottom 1536-well plates using a Multidrop Combi (ThermoFisher Scientific, Waltham, MA) dispenser. After the assay plates were incubated at 37C and 0% CO2 for 5 h, 23 nL of compounds dissolved in DMSO, positive controls or DMSO only was transferred to the assay plate by a Pintool station (Kalypsys, San Diego, CA). The plates were incubated at 37C and 0% CO2 for 16 h. Then 4 uL of ONE-Glo reagent (Promega, Madison, WI) was added to each plate using a Bioraptr Flying Reagent Dispenser (FRD) workstation (Beckman Coulter, Indianapolis, IN, USA) and luminescence was quantified on a ViewLux (PerkinElmer, Shelton, CT) plate reader after 30 min incubation at room temperature.
(In general: qHTS replaces the single test concentration by a dilution series.)
`Clc1ccc2c(c1)C(c1ccccc1)=NCc1nncn1-2`: the “activity change” value was -2.8% (inactive).

Consider `NC(=O)CN1CC(O)CC1=O` (stereo not given), for which the “activity change” value is -0.18% (inactive). As to `CN1CC[C@@]23CCCC[C@@H]2[C@@H]1Cc1ccc(O)cc13`, the Potency is 26.6 µM (active). On to `Cc1ccc(N(SC(F)(Cl)Cl)S(=O)(=O)N(C)C)cc1`, for which the “activity change” value is -11% (inactive). `N#CC(C#N)=Cc1cc(O)c(O)c(O)c1`: the “activity change” value is -4.25% (inactive).

With `CNC(=O)Oc1ccccc1C(=O)Nc1ccccc1`, the “activity change” value is 0.398% (inactive). On to `CCN(CC)C(=O)N[C@H]1C[C@@H]2c3cccc4[nH]cc(c34)C[C@H]2N(C)C1`, for which the “activity change” value is 1.06% (inactive). With `C[C@]12CC[C@H]3[C@@H](CCC4=C(Cl)C(=O)CC[C@@]43C)[C@@H]1CC[C@@H]2O`, the Potency is 0.0019 µM (active).

As to `NCC(O)c1cccc(O)c1` (stereo not given), the “activity change” value was 0.511% (inactive). `COC(=O)[C@]12CCC(C)(C)C[C@H]1[C@H]1C(=O)C=C3[C@@]4(C)C=C(C#N)C(=O)C(C)(C)[C@@H]4CC[C@@]3(C)[C@]1(C)CC2`: the “activity change” value was -11.5% (inactive). Consider `C[C@]12CC[C@@H]3c4ccc(OC(=O)N(CCCl)CCCl)cc4CC[C@H]3[C@@H]1CC[C@@H]2OP(=O)(O)O`, for which the Potency is 5.31 µM (active) and 10.6 µM (active).

For the molecule `C[C@@H](Cc1ccccc1)N(C)C`, the “activity change” value was -0.281% (inactive). Take `C[N+]1(C)[C@@H]2CC[C@H]1CC(OC(=O)c1c[nH]c3ccccc13)C2` (stereo not given in full): the “activity change” value was -0.541% (inactive). Take `C[C@@H]1[C@@H]2Cc3ccc(O)cc3[C@@]1(C)CCN2CC1CC1`: the “activity change” value is 0.289% (inactive). On the same count and under the same terms, the value for `O=[N+]([O-])c1cc(I)c(O)c(I)c1` was -2.09% (inactive). Turning to `CCC(=O)O[C@]1(c2ccccc2)CCN(C)C[C@H]1C`, the “activity change” value was 0.162% (inactive). `C[N+]1([O-])[C@@H]2CC(OC(=O)[C@H](CO)c3ccccc3)C[C@H]1[C@@H]1O[C@@H]12` (stereo not given in full): the Potency result was “inactive”. For `O=c1ccc2cc(O[C@@H]3O[C@H](CO)[C@@H](O)[C@H](O)[C@H]3O)c(O)cc2o1`, the “activity change” value is -0.129% [at 32.5 µM, active compounds read high] (inactive). `COc1ccc(OC)c([C@@H](O)[C@H](C)N)c1`: the “activity change” value was 9.08% (inactive).

For the molecule `Cc1cc(C(C)(C)c2ccc(O)c(C)c2)ccc1O`, the “activity change” value was -2.68% (inactive). Same read-out and setting: the value for `COC(=O)[C@@H]1[C@H]2CC[C@@H](C[C@H]1OC(=O)c1ccccc1)N2C` was 0.0466% (inactive). As to `CCCCCc1cc(O)c2c(c1)OC(C)(C)[C@@H]1CCC(C)=C[C@@H]21`, the “activity change” value is -7.66% (inactive). For `CCCCCN(C)CCC(O)(P(=O)(O)O)P(=O)(O)O`, the “activity change” value is 0.208% (inactive). For the molecule `C[C@@H](CO)NC(=O)[C@@H]1C=C2c3cccc4[nH]cc(c34)C[C@H]2N(C)C1`, the Potency is 26.6 µM (active). With `CC1(C)S[C@@H]2[C@H](N)C(=O)N2[C@H]1C(=O)O`, the “activity change” value is -0.362% [at 32.5 µM, active compounds read high] (inactive).

As for `Cc1nnc2n1-c1sc(Br)cc1C(c1ccccc1Cl)=NC2`, the “activity change” value is -0.957% (inactive). With `CO/C=C(/C(=O)OC)c1ccccc1Oc1cc(Oc2ccccc2C#N)ncn1`, the “activity change” value is -12.6% [at 95 µM, active compounds read high] (inactive).

As to `COC(COC(N)=O)C1=C(N2CC2)C(=O)C(C)=C(N2CC2)C1=O` (stereo not given), the “activity change” value is -10.6% (inactive). On the same count and under the same terms, then `CCCSc1cc(OC)c(CCN)cc1OC`, with -5.34% [at 95 µM, active compounds read high] (inactive). For the molecule `c1cc2c(c(NC3=NCCN3)c1)CCCC2`, the “activity change” value is 4.71% (inactive). `C[C@]12C[C@H]3S[C@H]3C[C@@H]1CC[C@@H]1[C@@H]2CC[C@]2(C)[C@@H](O)CC[C@@H]12`: the Potency was 0.0003 µM (active). As for `Clc1ccc(C(Cn2ccnc2)OCc2csc3c(Cl)cccc23)c(Cl)c1` (stereo not given), the “activity change” value was 1.84% [at 32.5 µM, active compounds read high] (inactive). Regarding `C=CCC1(C(C)CCC)C(=O)N=C(S)NC1=O` (stereo not given), the “activity change” value was -3.2% (inactive). On the same count and under the same terms, then `C=CCN1CC[C@]23c4c5ccc(O)c4O[C@H]2[C@@H](O)C=C[C@H]3[C@H]1C5`, with 1.88% (inactive). For `OC(c1ccccc1)(c1ccccc1)C1CN2CCC1CC2` (stereo not given), the Potency was 26.6 µM (active).

For `C[C@@H](N)C(=O)c1ccccc1`, the “activity change” value was 1.33% [at 95 µM, active compounds read high] (inactive). On the same count and under the same terms, then `O=c1c2ccccc2[se]n1-c1ccccc1`, with 1.11% (inactive); and `O=C1CN(O)C(c2ccccc2)=c2cc(Cl)ccc2=N1`, with 0.41% (inactive); and `Oc1cccc[c]1[Hg][Cl]`, with -13.7% (inactive). Consider `CN1CCCC(=C(c2cccs2)c2cccs2)C1`, for which the “activity change” value is -0.934% (inactive).
